High-throughput results as filed in PubChem.
PTK2B oligo ant = blocks oligomerization of human Pyk2 in cells. Q14289. Q293 cells, Pyk2 FERM NanoBiT luminescence; active compounds read low. z-score (the deposit names both 25 µM and 10 µM). actives 0.83% (n = 99,000). AID 1347419;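 active means Z-score of -3 or lower, scaled per plate to the spread of control and sample wells; inactive means z-score above -3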;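 further: negative z-score means lost luminescence so less FERM oligomerization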
Mac1 fbg inh = CD11b/CD18-fibrinogen binding inhibition; P05107+P11215; K562 CD11b/CD18 adhesion to fibrinogen, ATPlite luminescence; Mn2+ added to activate the integrin; inhibition, % at 10 µM; actives 0.54% (n = 93,000); AID 1497;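 active means primary inhibition of 50% or more at 10 µM, then 40% or more on retest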
hDAT+cocaine = human DAT dopamine uptake with cocaine, either direction. LLC-PK1 hDAT cells, [14C]-dopamine uptake with cocaine IC80; actives deviate in either direction. Q01959. B-score at 10 µM. actives 1.3% (n = 110,000);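 active means Z score or B-score, a plate-position-corrected score, falls beyond the plate's 99.7% confidence bounds, in either direction; inactive means both scores lie inside the 99.7% bounds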;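 further: scored against the spread of the other compound wells on the same plate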
FAK blocker = FAK (human) kinase inhibition. biochemical FAK kinase activity assay. inhibition, %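 (tested at 7 µM)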. actives 0.84% (n = 97,000). AID 727; in the data active means inhibition above about 19%;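 further: 0% = DMSO and 100% = reference compound high control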
Target sequence (Q05397 whole entry, looked up): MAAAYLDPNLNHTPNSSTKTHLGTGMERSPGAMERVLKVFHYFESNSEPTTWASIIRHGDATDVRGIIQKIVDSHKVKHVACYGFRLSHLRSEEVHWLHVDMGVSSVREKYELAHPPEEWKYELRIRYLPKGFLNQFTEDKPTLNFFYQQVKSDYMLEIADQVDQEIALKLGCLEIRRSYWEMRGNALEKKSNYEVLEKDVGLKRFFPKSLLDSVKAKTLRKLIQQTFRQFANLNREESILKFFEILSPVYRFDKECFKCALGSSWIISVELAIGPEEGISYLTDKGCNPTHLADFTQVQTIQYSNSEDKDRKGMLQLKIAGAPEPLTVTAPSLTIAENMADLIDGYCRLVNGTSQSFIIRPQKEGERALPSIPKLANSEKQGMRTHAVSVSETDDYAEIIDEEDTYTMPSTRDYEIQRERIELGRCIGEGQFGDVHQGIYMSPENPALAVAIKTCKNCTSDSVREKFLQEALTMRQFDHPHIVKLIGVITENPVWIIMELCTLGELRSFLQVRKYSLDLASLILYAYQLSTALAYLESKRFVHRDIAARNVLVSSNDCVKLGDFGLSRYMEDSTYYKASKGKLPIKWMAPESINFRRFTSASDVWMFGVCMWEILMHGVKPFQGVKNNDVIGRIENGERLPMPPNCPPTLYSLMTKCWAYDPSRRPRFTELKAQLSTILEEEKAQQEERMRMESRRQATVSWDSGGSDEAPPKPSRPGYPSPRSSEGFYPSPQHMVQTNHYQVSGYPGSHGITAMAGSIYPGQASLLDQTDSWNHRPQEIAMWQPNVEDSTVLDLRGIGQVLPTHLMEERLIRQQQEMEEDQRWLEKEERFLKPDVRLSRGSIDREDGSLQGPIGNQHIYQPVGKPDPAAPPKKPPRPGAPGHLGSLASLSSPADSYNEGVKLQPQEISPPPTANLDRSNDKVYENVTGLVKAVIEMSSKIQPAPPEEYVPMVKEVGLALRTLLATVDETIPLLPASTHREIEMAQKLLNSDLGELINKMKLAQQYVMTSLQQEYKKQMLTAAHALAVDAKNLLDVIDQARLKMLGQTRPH
Mac1 fbg enh = increases human CD11b/CD18 adhesion to fibrinogen; activation, % at 10 µM; actives 0.07% (n = 93,000); P05107+P11215; K562 CD11b/CD18 adhesion to fibrinogen, ATPlite luminescence;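 active means 10 µM primary screen giving 50% or more activity, confirmed by 40% or more on retest at that dose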
D1 allo mod = allosterically modulates the human D1 dopamine receptor | AID 641 | B-score at 10 µM | actives 5.9% (n = 58,000) | HEK293 D1, CRE-luciferase, dopamine EC30 potentiation; actives deviate in either direction | P21728;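 active means luminescence count or its row- and column-corrected plate score outside the 99.7% band of the plate's sample wells, on either side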
* hit, by the source's call; / = not tested or not shown. Shown is part of a subset that was picked to be rich in hits.

SMILES	PTK2B oligo ant	Mac1 fbg inh	hDAT+cocaine	FAK blocker	Mac1 fbg enh	D1 allo mod
COc1ccc([C@@H]2Sc3ccccc3N(CCN(C)C)C(=O)[C@@H]2OC(C)=O)cc1	/	/	0.41	/	/	-6.8*
Cc1ccccc1CN(c1ccc(C(=O)Nc2ccccc2C(=O)NCc2ccco2)cc1)S(C)(=O)=O	-3.6*	16	0.3	1	-3	/
O=C(N/N=C/c1c(Nc2cccc(C(F)(F)F)c2)nc2ccccn2c1=O)c1ccccc1[N+](=O)[O-]	-0.67	-16	/	/	91	/
O=C(NCC(c1cccnc1)N1CCN(c2ccc(F)cc2)CC1)c1ccc(F)cc1 (configuration not stated)	0.89	-5	3.2*	-1	5	-1.9
Cc1ccnc(NC(=O)Nc2cccc(F)c2)c1	-1.2	21	0.15	4	-4	-5.3*
COc1ccc(-c2nnc(NC(=O)c3ccc(S(=O)(=O)N4CCCc5ccccc54)cc3)o2)cc1	-3.7*	-8	/	-6	1	0.19
CCOC(=O)c1ccc2nc(NC(=O)c3ccco3)sc2c1	-2.3	/	0.72	4	/	-4.8*
CCOc1cc(CNC(C)(C)CO)cc(Br)c1OCc1ccc(Cl)cc1Cl	0.53	/	2.5*	7	/	/
O=C(Nc1nc2nc(-c3ccccc3)cc(-c3ccccc3)n2n1)c1ccco1	-3.5*	-8	0.0085	3	-2	-2.5*
Cc1cc(C)n(-c2nc(SCCN(C)C)c3c4c(sc3n2)CCCC4)n1	-0.92	38	3*	0	-6	/
O=C(COc1ccc(Cl)cc1Cl)NC(=O)N1CCOCC1	0.13	-1	-0.14	-1	1	-0.74
Cc1cc(C)c2nc(N3CCCC(C(=O)NCCN4CCOCC4)C3)sc2c1 (configuration not stated)	0	-17	-0.54	-2	-1	-0.92
O=C(CCS(=O)(=O)Cc1ccccc1)NCC1CCCO1 (configuration not stated)	0.38	-12	2.1*	-1	2	-0.63
COc1ccc2oc(=O)c(C(=O)N3CCN(c4ccccc4)CC3)cc2c1	1.1	6	3.4*	0	-1	-0.71
CCCOc1nc(N)c(C#N)c(-c2ccccc2F)c1C#N	-3.1*	-8	1.9	0	1	0.18
O=C(Cn1c(=O)oc2ccccc21)Nc1nc(-c2ccccc2)cs1	-1.3	-6	-0.22	7	0	/
Cc1ccc(/C=C/C(=O)C2C(=O)c3ccccc3C2=O)cc1	0.07	95*	0.015	-6	-12	/
Cc1csc(N(C)C(=O)CSc2nnc(COc3cccc4ccccc34)o2)n1	0.91	-3	0.47	-1	3	/
Cc1ccc(-c2nnc(Nc3ccccc3)o2)cc1	-0.2	10	-2.2	3	-5	-4.2*
O=C(Nc1ccccc1Cl)NC1(C(=O)N2CCCC2)CCCCC1	2.2	/	-8.9*	0	/	/
CCOC(=O)c1c(N)sc(C(=O)N2CCCCC2)c1C	-0.17	/	0.26	2	/	/
Cc1c2c(nc3c(C)cccc13)OC(C)C2 (configuration not stated)	0.47	/	-0.18	-7	/	-0.072
C=C(C)c1cccc(C(C)(C)NC(=O)N2CCN(CC)CC2)c1	1.3	/	-0.79	0	/	-1.7
Cc1cccc(C)c1NC(=O)C(c1ccccc1)N1CCC1=O (configuration not stated)	0.83	3	1.2	1	3	/
COc1ccc(N(CC(=O)Nc2ccc(C)c(C)c2)S(=O)(=O)c2c(C)n[nH]c2C)cc1	-3.3*	-8	/	-2	6	/
SMILES	PTK2B oligo ant	Mac1 fbg inh	hDAT+cocaine	FAK blocker	Mac1 fbg enh	D1 allo mod
O=C(CSc1ccc2ccccc2c1)Nc1ccncc1	2.1	86*	/	-1	-5	/
CSc1sc(C(=O)O)c2c1C(=O)CCC2	0.67	11	-2.3*	0	0	/
Cc1ccc(NC(=O)CCSc2nc(C)cc(C)n2)cc1	-0.19	-5	0.27	-3	-1	/
COc1ccc(C)cc1NC(=O)C(NCC1CCCO1)c1ccccc1 (configuration not stated)	0.48	/	/	/	/	/
CCCCNC(=O)C(C#N)c1nc2ccccc2nc1N1CCN(c2ccccc2F)CC1 (configuration not stated)	-1.4	/	-1.1	-6	/	0.038
COc1cc(CNCCO)cc(Br)c1OCc1cccs1	-0.96	/	0.47	-3	/	/
Cc1ccc(-c2nc(N/N=C/c3cccnc3)c3ccccc3n2)cc1	-2.9	95*	1.3	1	-8	/
O=C(c1cc2ccccc2oc1=O)N(Cc1ccccc1)Cc1ccc2c(c1)OCO2	-3.1*	/	0.41	3	/	/
O=C(CN(Cc1ccco1)C(=O)c1ccccc1)Nc1ccc(Cl)c(Cl)c1	-3.7*	/	0.44	-1	/	/
CC(C)OC(=O)c1nnn(-c2nonc2N)c1CN1CCCCCC1	0.82	8	-0.62	-1	4	-0.49
CC(=O)n1cc([C@H]2C=C(C(=O)N3CCN(Cc4ccccc4)CC3)O[C@@H](OCCCCO)C2)c2ccccc21	/	/	2.9*	/	/	/
O=C1NC(=S)N/C1=C/c1cc([N+](=O)[O-])ccc1O	-0.56	-9	-2.1*	-2	0	/
CC(=O)N1CCc2cc(C(=O)CN3CCN(c4cccc(Cl)c4)CC3)ccc21	/	46	1.3	0	-3	-3.5*
N#Cc1nc(-c2cccs2)oc1NCCN1CCOCC1	1.4	/	/	7	/	/
Cc1nc2c3cc(Cl)ccc3n(CCN3CCCCC3)c2s1	-0.83	10	0.66	0	-2	/
Cc1cc(=O)[nH]c2ccccc12	1.9	/	0.13	5	/	-0.034
O=C(CN(C(=O)CCC(=O)Nc1nccs1)c1ccc(F)cc1)NCc1ccco1	0.37	-2	-2.8*	-2	-1	0.3
O=C(Nc1ccc(S(=O)(=O)N2CCN(Cc3ccccc3)CC2)cc1)c1cnccn1	0.01	16	-0.67	1	-2	-1.7
O=C(Nc1ccc2c(c1)OCO2)c1cccc(F)c1	1.3	5	1.4	-1	0	0.23
O=[N+]([O-])c1ccc(-c2nc(-c3cccs3)c(-c3cccs3)[nH]2)cc1	-4.2*	/	-0.42	12	/	/
COc1ccc(C(=O)Nc2nnc(-c3ccco3)s2)cc1	-0.08	22	0.43	-2	-2	/
COc1cc(C(=O)OCn2nnc3ccccc3c2=O)cc(OC)c1OC	-0.28	-9	1.8	0	1	1
Cc1nc2cc(N3CCCCC3)c(NC(=O)c3ccncc3)cc2c(=O)n1Cc1ccc(Cl)cc1	/	18	/	0	-2	/
O=C(CN(C1CCCCC1)C1CCCCC1)N1CCc2ccccc2C1	-0.05	-4	0.91	-2	-4	/
COC(=O)Cc1[nH]nc2c1C(c1cccc(OC)c1OC)C(C#N)=C(N)O2 (configuration not stated)	-1	12	-0.86	/	-2	0.007
CC(C)NC(=O)CSc1nncn1-c1ccccc1	0.17	0	0.82	/	2	-0.62
